Data as given in PubChem BioAssay.
Calls of active or inactive are those of the source. Unless noted, no rule for the calls is given here.

Key:
[1] = compound effects on lung adenocarcinoma cell viability – A549, calcein-AM fluorescence, 48 h, basal, profiling panel (AID 1162); details: higher = more signal; also: test concentration not given here
[2] = compound effects on differentiated 3T3-L1 adipocyte viability – cell-based, 3T3-L1 adipocytes, calcein-AM fluorescence, 48 h, basal, profiling panel (AID 1163); details: 3T3-L1 adipocytes viability, higher = more signal; also: test concentration not given here
[3] = compound effects on hepatocellular carcinoma cell viability – HepG2, calcein-AM fluorescence, 48 h, basal, profiling panel (AID 1164); details: higher = more signal; also: test concentration not given here
[4] = compound effects on multiple myeloma cell viability – MM1S, calcein-AM fluorescence, 48 h, basal, profiling panel (AID 1165); details: higher = more signal;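 also: viability of MM1S multiple myeloma cells under basal unstimulated conditions; test concentration not given here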
[5] = calcein-AM signal in unstimulated myeloma cells – cell-based, calcein-AM fluorescence, 48 h, PK04 Diversity Set, profiling panel (AID 1166); details: RPMI8226 myeloma viability, higher = more signal;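 also: cells grown under basal conditions without added stimulus; test concentration not given here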
[6] = JC-1 mitochondrial signal, unstimulated HepG2 cells – cell-based, JC-1 fluorescence, 24 h, 100 nL compound, profiling panel (AID 1167); details: HepG2 mitochondrial potential, higher = more signal; also: test concentration not given here
[7] = JC-1 mitochondrial signal, unstimulated adipocytes – cell-based, JC-1 fluorescence, 3T3-L1 adipocytes, 24 h, 100 nL compound, profiling panel (AID 1168); details: JC-1 mitochondrial fluorescence, higher = more signal, called active from +8 up or from −8 down; also: test concentration not given here
[8] = JC-1 mitochondrial signal, unstimulated myeloma cells – cell-based, JC-1 fluorescence, RPMI8226, 24 h, 100 nL compound, profiling panel (AID 1169); details: JC-1 mitochondrial potential fluorescence, higher = more signal; also: test concentration not given here
[9] = JC-1 mitochondrial signal, unstimulated MM1S myeloma – cell-based, JC-1 fluorescence, 24 h, 100 nL compound, profiling panel (AID 1170); details: MM1S mitochondrial potential, higher = more signal; also: test concentration not given here
[10] = resazurin metabolic signal in A549 cells – cell-based, resazurin fluorescence, 24 h, PK04 Diversity Set, profiling panel (AID 1171); details: A549 viability, higher = more signal, called active from +8 up or from −8 down; also: test concentration not given here
[11] = resazurin metabolic signal in HepG2 cells – cell-based, resazurin fluorescence, 24 h, PK04 Diversity Set, profiling panel (AID 1172); details: HepG2 viability, higher = more signal; also: test concentration not given here
[12] = budding yeast growth changes without added modifier – OD600, strain BY4716, 24 h, basal condition, primary screen (AID 1173); details: S. cerevisiae BY4716 growth, OD600, 24 h; higher = more signal, called active from +8 up or from −8 down
[13] = viability profiling in MM1S myeloma cells – cell-based, resazurin fluorescence, basal, 24 h, PK04 Diversity Set, profiling panel (AID 1174); details: higher = more signal, called active from +8 up or from −8 down; also: test concentration not given here
[14] = target: Dihydroorotate dehydrogenase (quinone), mitochondrial (Plasmodium falciparum (isolate 3D7)) (UniProt Q08210); assay: inhibition of P. falciparum DHODH – biochemical, C-terminal His tag, absorbance 600 nm, primary screen (AID 1175); details: PfDHODH enzyme, DCIP absorbance 600 nm; higher = more signal, called active from +8 up or from −8 down;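 also: recombinant parasite enzyme with a five histidine tag at its C terminus; test concentration not given here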
Sequence of Dihydroorotate dehydrogenase (quinone), mitochondrial (Plasmodium falciparum (isolate 3D7)) (Q08210 whole entry, looked up): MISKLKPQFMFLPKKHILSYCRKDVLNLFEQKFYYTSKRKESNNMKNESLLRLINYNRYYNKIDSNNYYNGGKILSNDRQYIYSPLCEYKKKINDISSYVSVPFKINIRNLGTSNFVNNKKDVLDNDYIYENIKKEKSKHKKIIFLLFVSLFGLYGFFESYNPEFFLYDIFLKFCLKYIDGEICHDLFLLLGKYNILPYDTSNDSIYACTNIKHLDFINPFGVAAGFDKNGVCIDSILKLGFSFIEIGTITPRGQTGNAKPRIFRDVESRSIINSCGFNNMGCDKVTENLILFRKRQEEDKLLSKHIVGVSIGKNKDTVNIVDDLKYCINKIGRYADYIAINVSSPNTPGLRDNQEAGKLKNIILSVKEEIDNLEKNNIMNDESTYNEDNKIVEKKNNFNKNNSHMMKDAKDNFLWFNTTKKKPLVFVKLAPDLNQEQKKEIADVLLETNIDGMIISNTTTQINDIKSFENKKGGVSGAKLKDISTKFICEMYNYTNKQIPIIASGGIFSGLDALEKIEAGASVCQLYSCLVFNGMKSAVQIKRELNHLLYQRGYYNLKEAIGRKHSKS

[15] = inhibition of PAO1 biofilm formation – strain PAO1, LB-PBS medium, absorbance 600 nm, primary screen (AID 1176); also: test concentration not given here; details: P. aeruginosa PAO1 growth/biofilm, A600, 12 h; higher = more signal
[16] = growth modulation of vineyard yeast isolate – strain RM11-1a, OD600, basal, 24 h, primary screen (AID 1177);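 also: cultures grown under basal conditions with no added stressor; test concentration not given here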; details: S. cerevisiae RM11-1a growth, OD600, 24 h; higher = more signal, called active from +8 up or from −8 down
[17] = growth of efflux-deficient E. coli DRC39 – strain DRC39, OD650, 24 h, E. coli filamentation inducers, primary screen (AID 1178);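 also: growth measured as culture turbidity by optical density at 650 nm; test concentration not given here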; details: E. coli DRC39 acrAB, higher = more signal, called active from +8 up or from −8 down
[18] = growth of efflux-deficient E. coli DRC39 – strain DRC39, OD650, 48 h, E. coli filamentation inducers, primary screen (AID 1179);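 also: screen aims at cell division blockers that make cells filament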; details: E. coli DRC39 delta-acrAB growth, higher = more signal, called active from +8 up or from −8 down
[19] = viability profiling in RPMI8226 myeloma cells – cell-based, resazurin fluorescence, basal, 24 h, PK04 Diversity Set, profiling panel (AID 1180); details: higher = more signal;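 also: RPMI8826 multiple myeloma cell line at 5000 cells per well; test concentration not given here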
[20] = target: E3 ubiquitin-protein ligase XIAP (Homo sapiens) (UniProt P98170); assay: small molecules binding XIAP protein – biophysical, small-molecule microarray, fluorescence 635 nm, primary screen (AID 1181); details: higher = more signal;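 also: score merges 667 nm emission and signal to noise over triplicate slides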
Sequence of E3 ubiquitin-protein ligase XIAP (Homo sapiens) (P98170 whole entry, looked up): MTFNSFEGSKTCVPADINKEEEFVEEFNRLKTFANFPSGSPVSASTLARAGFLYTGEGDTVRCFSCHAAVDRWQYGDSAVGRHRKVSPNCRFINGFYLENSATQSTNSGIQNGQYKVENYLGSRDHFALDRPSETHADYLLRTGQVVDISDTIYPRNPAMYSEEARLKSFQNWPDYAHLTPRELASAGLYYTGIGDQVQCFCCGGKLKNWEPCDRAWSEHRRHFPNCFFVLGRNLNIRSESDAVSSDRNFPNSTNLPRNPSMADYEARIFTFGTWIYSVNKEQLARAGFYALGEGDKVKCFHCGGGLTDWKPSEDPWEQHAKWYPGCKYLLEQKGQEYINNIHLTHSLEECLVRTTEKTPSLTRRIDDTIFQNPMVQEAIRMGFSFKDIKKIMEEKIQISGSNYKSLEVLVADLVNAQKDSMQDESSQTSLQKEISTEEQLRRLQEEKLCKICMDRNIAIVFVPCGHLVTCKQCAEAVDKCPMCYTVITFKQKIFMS

Row | SMILES | z-score [1] | z-score [2] | z-score [3] | z-score [4] | z-score [5] | z-score [6] | z-score [7] | z-score [8] | z-score [9] | z-score [10] | z-score [11] | z-score [12] | z-score [13] | composite z-score [14] | z-score [15] | z-score [16] | z-score [17] | z-score [18] | z-score [19] | composite z-score [20]
1 | COc1ccc(CCN2C(=O)[C@@]3(Cc4ccccc42)c2ccccc2C(=O)N(Cc2ccccc2OC)[C@H]3c2ccc(CO)cc2)cc1 | -0.391 | 0.677 | -0.264 | -1.98 | -0.996 | 0.0826 | 0.16 (inactive) | 0.718 | 0.464 | 0.271 (inactive) | -0.736 | -0.158 (inactive) | 0.289 (inactive) | -4.65 (inactive) | -0.0065 (inactive) | -1.16 (inactive) | 0.981 (inactive) | 0.339 (inactive) | 1.01 | -0.194
2 | Cc1cc(C)c(C(O)C2C=CC3C(=O)N(c4ccccc4)C(=O)C3N2Nc2ccc(C(C)C)cc2)c(C)c1 (stereo not given) | -0.314 | 0.669 | 0.273 | -0.0101 | -0.792 | -1.37 | -1.13 (inactive) | -0.698 | 0.19 | -1.72 (inactive) | -1.47 | 0.626 (inactive) | -1.8 (inactive) | 0.68 (inactive) | 1.28 (inactive) | 1.58 (inactive) | -0.841 (inactive) | -0.876 (inactive) | -1.08 | -0.387
3 | COc1cc(OC)c(C(O)C2C=CC3C(=O)N(c4ccccc4)C(=O)C3N2Nc2ccccc2)cc1Br (stereo not given) | 1.84 | -1.48 | 0.0936 | 0.251 | -0.562 | -2.11 | -0.602 (inactive) | 0.292 | -0.761 | 0.439 (inactive) | 0.222 | -11 (active) | -1.14 (inactive) | 0.593 (inactive) | 0.475 (inactive) | 0.378 (inactive) | -1.05 (inactive) | -0.163 (inactive) | -1.52 | 0.0967
4 | CC(CO)N1C(=O)[C@@H]2[C@H]3C(=O)OCC=C[C@H]3OC23C=CCN(CCN2CCOCC2)C(=O)[C@@H]13 (stereo not given in full) | -0.313 | 0.344 | -0.0457 | 0.646 | -0.0704 | -0.382 | 0.126 (inactive) | 0.0907 | 0.12 | -0.147 (inactive) | 0.0843 | 0.0245 (inactive) | -0.622 (inactive) | -0.0564 (inactive) | -0.649 (inactive) | -0.169 (inactive) | -0.55 (inactive) | -0.733 (inactive) | -0.266 | -0.0046
5 | CC(C)C[C@@H]1NC(=O)[C@@H]2C[C@H](C(=O)NCCCCN(C)C)[C@H](c3cccc(OCCO)c3)N2C1=O | 0.355 | 0.507 | -1.2 | 0.26 | 0.54 | -0.627 | 0.454 (inactive) | -0.601 | -0.443 | 0.389 (inactive) | 0.0064 | -0.453 (inactive) | 0.303 (inactive) | -1.21 (inactive) | 0.655 (inactive) | -0.121 (inactive) | 0.0825 (inactive) | -0.653 (inactive) | -0.127 | -0.0749
6 | C=CCC(OC(C)=O)[C@@H]1[C@@H](N(Cc2cc3ccccc3o2)C(=O)c2ccc(C)cc2)c2cc(OCCCO)ccc2N1C(=O)Cc1ccc(OC)cc1 (stereo not given in full) | 1.09 | 0.426 | 0.979 | -0.143 | 0.166 | 2.52 | 0.235 (inactive) | 0.83 | 0.449 | 0.951 (inactive) | 0.564 | -0.859 (inactive) | 0.655 (inactive) | 0.889 (inactive) | 0.0885 (inactive) | 0.634 (inactive) | -0.506 (inactive) | -0.0196 (inactive) | 0.618 | -0.102
7 | CCOc1cc(C(O)C2C=CC3C(=O)N(C)C(=O)C3N2Nc2ccccc2)ccc1O (stereo not given) | -0.157 | -0.0778 | -0.243 | -2.21 | -0.429 | -1.48 | -0.725 (inactive) | -0.868 | -0.536 | -0.0004 (inactive) | -0.687 | 1.11 (inactive) | -0.328 (inactive) | 0.684 (inactive) | 0.807 (inactive) | 2.32 (inactive) | -0.501 (inactive) | -0.861 (inactive) | -0.323 | 0.312
8 | COCCCNC(=O)[C@@]1(Sc2ccc(C)cc2)CC(=O)N(C2CCCCC2)[C@@H]1c1ccc(CO)cc1 | -0.162 | 0.152 | -0.574 | -1.59 | -1.45 | -0.155 | 1.07 (inactive) | 0.855 | 0.2 | 0.377 (inactive) | -0.0171 | -0.0904 (inactive) | 0.0246 (inactive) | -0.0365 (inactive) | -0.438 (inactive) | 0.0315 (inactive) | 0.235 (inactive) | -0.195 (inactive) | -0.577 | -0.191
9 | CCCC[C@@H](O)C1=C(COc2ccccc2)C[C@H]2C(=O)N(C)C(=O)[C@H]2[C@H]1CO | 0.683 | 0.0659 | 1.54 | 0.196 | 0.131 | 1.11 | 0.56 (inactive) | 0.547 | -2.03 | -0.703 (inactive) | -0.0624 | -3.78 (inactive) | 0.147 (inactive) | -1.85 (inactive) | 0.613 (inactive) | -3.3 (inactive) | 1.6 (inactive) | 1.41 (inactive) | 0.296 | -0.127
